High-throughput results (PubChem)
Rows were chosen to be rich in hits. Some 9.5% of all compounds tested hit in one or more screens of this group.
RE007 growth inh – less growth of the S. pombe RE007 Vpr strain; S. pombe RE007 Vpr strain, BacTiter-Glo ATP luminescence, 24 h; 360,000 compounds, 0.21% hits; Potency, µM (highest dose often 92.2 µM), for the others: at the top dose activity change, negative = less growth, hits mostly inhibitors; active = well fitted falling curve with a large enough effect; inconclusive = small, poorly fitted or top-dose-only effect; inactive = no such curve, though single readings can be large or run the other way; note: % is set by controls: 0 for no effect and ±100 for the full control effect; nearly all actives have a fitted effect of over 50% in size
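Fission yeast strain RE007, carrying one chromosomally integrated HIV-1 vpr copy, was seeded at OD 0.01 in PMG+AL medium with 23 nL pinned compound. After 24 h at 30 °C and 99% humidity, viability was read by BacTiter-Glo luminescence.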
Pf growth 48h – P. falciparum growth inhibition at 48 hours (one generation); P. falciparum luciferase growth in erythrocytes, 48 h; Potency, µM (doses to about 28.7 µM), inactives show top-dose activity change, negative = inhibition, actives largely listed as inhibitors; 310,000 compounds, 5.9% hits; active = well fitted inhibition curve with a large enough effect; inconclusive = small, poorly fitted or top-dose-only effect, or another doubt; inactive = no such curve, though single readings can be large or run the other way; note: % is set by controls: 0 for no effect and ±100 for the full control effect
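Erythrocytes infected with P. falciparum carrying an integrated firefly luciferase reporter (2% hematocrit, 0.1% parasitemia final) were exposed to compounds in RPMI 1640 with 0.5% Albumax at 37 C, 5% CO2. Growth inhibition was scored as reduced luminescence.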
NS1 function inh – influenza NS1 inhibition | Potency, µM (highest dose often 46.1 µM), inactives show at the highest dose activity, positive = more growth | 270,000 compounds, 0.4% hits | AID 2326; note: actives are rising curves; nearly all actives have a fitted effect of over 50% in size
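A cell-based growth assay was used: compounds that relieve NS1-induced slow growth of budding yeast raise OD600. Assay medium was yeast nitrogen base with ammonium sulphate and -URA supplement, pH 6.0, with 2% galactose.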
Pf growth 96h – P. falciparum growth inhibition at 96 hours; P. falciparum luciferase reporter growth, 96 h; Potency, µM (titrated, usually from 28.7 µM), without a hit: at the top dose activity change, negative = inhibition, usual class: inhibitors; 320,000 compounds, 6.9% hits; AID 504834; active = well fitted inhibition curve with a large enough effect; inconclusive = small, poorly fitted or top-dose-only effect, or another doubt; inactive = no such curve, though single readings can be large or run the other way; note: % is set by controls: 0 for no effect and ±100 for the full control effect
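Parasite growth measured via integrated firefly luciferase reporter in P. falciparum. Infected erythrocytes at 2% hematocrit, 0.05% parasitemia final were treated 96 hours at 37 C under 5% CO2, and luminescence was read.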
SARS PLpro yeast – SARS-CoV PLP inhibition in yeast. 330,000 compounds, 0.19% hits. Potency, µM (highest dose often 32.9 µM), inactives show at the highest dose activity, positive = growth rescue, most hits filed as activators. AID 485353. S. cerevisiae expressing SARS-CoV PLpro, growth rescue; note: 0% is about no effect; nearly all actives have a fitted effect of over 55% in size
The depositor's hits bear a star; ? = inconclusive; · = no result shown; [ ] = remark or other dose. Unless noted, calls come from the whole dose curve. Potency is the fitted concentration of half-maximal effect.

SMILES	RE007 growth inh	Pf growth 48h	NS1 function inh	Pf growth 96h	SARS PLpro yeast
CN(CC(=O)Nc1cccc(F)c1)C(=O)c1ccc(-c2ccc(Cl)cc2)o1	-7%	1.9µM*	-55%	1.7µM*	-19%
CC1=C(C(=O)OCc2ccccc2)C(c2ccc3ccccc3c2)NC(=O)N1CCCC(=O)O (configuration not stated)	-5%	2%	11%	68%	-3%
CC(Sc1nc2ccccc2n1C)C(=O)NC(c1ccccc1)c1ccccc1 (configuration not stated)	-4%	9.3µM*	-22%	5.9µM*	-30%
C=CCNC(=O)c1oc2ccc(S(=O)(=O)N3CCCCC3)cc2c1C	9%	-22%	-23%	?	2%
Cc1nn(CC(=O)Nc2nnc(C(C)C)s2)c(=O)c2ccccc12	-2%	2%	7%	-14%	1%
Cc1ccc(Oc2ccc(NC(=O)C3=CC=CN4CCS(=O)(=O)N=C34)cc2)cc1	-9%	-18%	·	?	-1%
Cc1ccc(N2C(=O)C(Cl)=C(N3CCN(C)CC3)C2=O)c(C)c1	3%	?	9%	2.6µM*	-1%
COc1ccccc1OCc1nnc(SCC(=O)NCc2ccco2)n1-c1ccccc1	-5%	-17%	23%	5%	26%
CCOC(=O)c1ccccc1NC(=O)COC(=O)Cc1ccccc1F	-13%	19%	·	18%	-2%
CN1CCN(C(=O)C2=C[C@H](c3ccc4c(c3)OCO4)C[C@H](OCCCCO)O2)CC1	1%	·	·	·	·
Cc1ccc(Cl)c(OCCN2CCc3ccccc3C2)c1	-22%	-2%	-33%	?	-5%
Cc1cc(=O)[nH]c(SCC(=O)Nc2ccc(C(=O)O)cc2)n1	-1%	·	-2%	3%	10%
Nc1c(C(=O)Nc2ccc([As](=O)(O)O)cc2)cnc2nnnn12	·	·	-5%	·	·
O=C(Nc1ccc(F)cc1)c1sccc1SCc1cccc(C(F)(F)F)c1	-5%	9.3µM*	-17%	?	-8%
CC(Oc1ccc(-c2ccccc2)c(F)c1)c1ccn(S(=O)(=O)c2ccc(F)cc2)n1 (configuration not stated)	-7%	?	-2%	?	13%
COc1ccc(C(CCNCc2ccc(OC)c(OC)c2)c2ccc(F)cc2)cc1 (configuration not stated)	-10%	9.3µM*	-3%	?	0%
Cc1ccc(N2CCN(c3ccc(C)cc3)C(CC(=O)O)C2=O)cc1 (configuration not stated)	6%	12µM*	16%	?	-1%
CC12CCC(C(=O)OC3CCCCC3)(OC1=O)C2(C)C (configuration not stated)	-6%	31%	18%	12µM*	1%
Cc1csc(NC(=O)CSc2sc3c(O)cc(=O)[nH]c3c2C#N)n1	8%	28%	15%	2.1µM*	11%
CN(C)CCn1c(CO)nc2c1c(=O)n(C)c(=O)n2C	·	·	8%	·	·
CCN(CC)S(=O)(=O)c1cccc(C(=O)Nc2cc(C)on2)c1	-2%	?	2%	?	-5%
CN(C)c1ccc(N=Nc2ccccc2C(=O)OCC(=O)NC2CCCC2)cc1	-10%	-6%	-12%	8.3µM*	-54%
C[C@H]1CCC[C@H](O)CCCCCc2cc(O)cc(O)c2C(=O)O1	-5%[18.4 µM]	?	-71%	12µM*	2%
CC(C)(C)NC(=O)CN1CCCN(C(=O)COc2ccc(Cl)c3ccccc23)CC1	-4%	12µM*	·	?	1%
O=C(CCc1nc2ccccc2c(=O)[nH]1)Nc1cc(C(F)(F)F)ccc1N1CCOCC1	-20%	-2%	·	-17%	-5%
SMILES	RE007 growth inh	Pf growth 48h	NS1 function inh	Pf growth 96h	SARS PLpro yeast
CCCOC(=O)C(C)n1cnc2scc(-c3ccc(C)cc3)c2c1=O (configuration not stated)	25%	?	-17%	46%	-8%
Cc1cccc(C)c1NC(=O)C(CCc1ccccc1)N1CCC(c2ccccc2)CC1 (configuration not stated)	-6%	·	·	·	·
CCOC(=O)c1c(C)[nH]c(C)c1C(=O)CSc1nnc(-c2ccco2)n1Cc1ccccc1	-4%	7.4µM*	-12%	15µM*	-5%
COc1ccc(Cl)cc1Cn1c(C)c(C(=O)NCc2ccc(F)cc2)sc1=O	15%[18.4 µM]	·	·	·	·
c1ccc(-c2nc(N3CCOCC3)c3ccccc3n2)nc1	-7%	7.4µM*	-60%	?	-1%
Cn1c(SCC(=O)N2CCN(S(=O)(=O)c3ccc(Cl)cc3)CC2)nc2ccccc21	9%	·	1%	10µM*	-1%
O=C(CN(c1ccccc1)S(=O)(=O)c1ccccc1)N/N=C/c1ccco1	20%	7%	-8%	3.7µM*	-21%
CCOC(=O)N/N=C/c1cc(OC)c(O)c(OC)c1	5%	15%	-8%	-1%	11%
O=[N+]([O-])c1ccc(N2CCN(C(=S)NC3CCCCC3)CC2)cc1	5%	0.52µM*	7%	121%	-9%
N#Cc1nc(-c2cccc3ccccc23)oc1NCC#CCOC(=O)c1cccs1	·	1%	·	11%	-2%
CN(Cc1ccc(Cl)cc1)C(=O)CCl	-29%	?	·	?	-16%
Cc1ccc(S(=O)(=O)N2C[C@H]3n4c(=O)ccc(=O)n4C[C@H](OC(=O)NCc4ccco4)[C@@]3(O)C2)cc1	6%	·	·	·	·
Cc1ccc(NC(=O)C(C)[n+]2ccccc2)cc1[N+](=O)[O-] (configuration not stated)	-8%	-11%	10%	19%	-12%
Cc1ccn2c(Nc3ccccc3)c(-c3ccccn3)nc2c1	-16%	2.1µM*	·	139%	19%
O=C(OCc1ccccc1)c1cn(-c2ccccc2)nc1-c1ccncc1	5%[3.69 µM]	?	-8%	9.3µM*	-34%
O=C(NCc1ccco1)c1ccc(Oc2ccccc2)cc1	-14%	·	-114%	7.4µM*	-18%
Cc1nc(N2CCN(C(=O)c3ccco3)CC2)[nH]c(=O)c1C	2%	?	-5%	-2%	-2%
CC(C(=O)N1CCN(c2ccccc2)CC1)c1ccc([N+](=O)[O-])cc1 (configuration not stated)	-18%	-6%	2%	13µM*	2%
CC(C)CCOC(=O)C[N+](C)(C)CCOC1CC2CCC1(C)C2(C)C (configuration not stated)	10%	?	·	246%	-3%
Cc1cc(C)n(CCN(C)C(=O)C2CCC(=O)N(CCc3cccc(F)c3)C2)n1 (configuration not stated)	14%	22%	-10%	?	24%
COC(=O)C1=C(C)N(Cc2ccccc2)C(=NCc2cccc(C(F)(F)F)c2)N[C@H]1c1cccc(F)c1	2%	6.6µM*	-44%	?	-17%
CN1CCN(C(=O)C2=C[C@H](c3ccc(Br)cc3)C[C@H](OCCCCO)O2)CC1	8%	15%	-1%	7%	0%
CC1=C(C)SC(=C(C#N)c2nnc(N3CCOCC3)n2-c2ccccc2)S1	-2%	?	-4%	9.3µM*	6%
